The source of these data is PubChem BioAssay AID1508600 (Functional Genomics Laboratory (NCATS/FGL), 2020).

Screen size: about 53,000 sequences; about 3,700 (7%) were called active. This is one part of a sample in which actives are shown more often than they occur.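 The calls were made as follows: active = gene knockdowns whose robust z-score for IL-1 alpha signal is at least 2 or at most -2, so actives lie on both sides; inactive = the rest.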

This test in a line: Components of the Cytosolic LPS Sensing Pathway: Gene Identification via Genome-wide siRNA Screen.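 Also: robust z of the log signal after scaling to non-targeting control siRNA wells of the plate.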 The note with it: RAW264.7 macrophages, IL-1a HTRF, actives lie on both sides, screened at 100 nM (by protocol), cells primed 5 h with Pam3CSK4 first. An outline of the steps:
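Knockdown: 100 nM siRNA, 48h, RAW264.7. Stimulation: Pam3CSK4 5 h, then LipidA via TransIT-TKO 24 h. Output: supernatant IL-1a HTRF, negative-control-normalized, log robust z-score; viability by CellTiter-Glo.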
(Time-resolved FRET reads energy transfer from a long-lived donor to a nearby acceptor.)
Regarding GGGCAUUCAGCAGUUACAGTT against Lrriq4, the z-score was 0.521 (inactive).
The same measure for GGCGAAUUAUUGAAAACGUTT against Actr8: 0.916 (inactive); for CCUAUCUUUUCCCUACAUGTT against Cyp4a31: 2.01 (active); for GGGUGAAUUUCCACCUUAUTT against Sgce: -0.521 (inactive).
As for CCCUAAUCUGGUGAACGAUTT against Mfap5, the z-score was -1.05 (inactive).
To GGAAAUAGAUCCUUUUUGATT against 2510039O18Rik belongs 0.861 (inactive); to CGAGCAAAUCUCAUUCAAGTT against Oxgr1, 3.07 (active); to GGCCAGGAAAUAUGAAAUATT against Phtf1, -0.352 (inactive).
To CCAAGAGUUGUCAAUAUAATT against Crisp3 belongs 0.768 (inactive).
The same measure for GCUUGUGCCGGAUAAAGGUTT against Gng3: -0.748 (inactive); for AACUGUACAUUGAAGCAGATT against Cstf3: 0.391 (inactive); for GGGUACAAAGCAACAUUGGTT against Disp1: 4.2 (active).
In the case of GGUUCGAGUCUCUUACUCUTT against Pou4f3, the z-score was -0.574 (inactive).
The same measure for GCAACAAUAAAUCGUACAGTT against Nupr1: 0.246 (inactive); for GUCAUCACAAGUCAAGAAGTT against Prol1: -1.25 (inactive); for GGCCUACCUAUAGAAAUGATT against Pgap1: 0.208 (inactive).
To CGAACUGGUAGAAGUUAUUTT against Csgalnact2 belongs 2.07 (active); to CGAGCAAGCUUCUACAUACTT against AI182371, 0.438 (inactive); to “GGAAAGAGGGUUUAUUUUGTT against 4930556L07Rik”, 0.919 (inactive).
For the sequence GCUCUGAUAUUCUCAUCAATT against Olfr39, the z-score was 1.25 (inactive).
The same measure for GGUUCUAGAUGCUAAUAAGTT against Ciao3: -0.381 (inactive); for CCGUCCCUAUGAAAUCAGCTT against Lrat: 2.28 (active); for GGUUUAAGGUAGUUCAUGATT against Faf1: -0.0439 (inactive).
The same measure for GGCUGCACAAACAUGGUUCTT against Pard6a: -0.146 (inactive).
The same measure for GGCACGAUACUUAUUUGAATT against Nudt13: -1.43 (inactive); for CCAGGCCAAAUCUCACAAUTT against A730008H23Rik: -2.2 (active).
In the case of GCCAUGAUUUUCAUGUACGTT against Olfr711, the z-score is 0.241 (inactive).
Regarding GGAGGAACAAUCAUCUAUATT against Ripk2, the z-score was 1.1 (inactive).
The same measure for GGCAUGGAUUGGUGAGAUUTT against 9330175E14Rik: -0.576 (inactive); for GCCAGACUGGAGGUAAAAUTT against Serpinb10: -2.24 (active); for GGCAGUCUUGUCCCUUGUATT against Myl12a: -0.74 (inactive).
Turning to GGAUCUGGAAUCACUGUUUTT against Lmnb2, the z-score was -0.451 (inactive).
Regarding GACUCUUGUCCCAAGUGUUTT against Bloc1s4, the z-score was 0.144 (inactive).
To GGAACGAAUGAAAAGACUUTT against Tpp2 belongs 0.35 (inactive); to UAUGACUCCACUCUUCUCUTT against Olfr1158, -2 (active); to GCAUUAAGCACGAGAAAAATT against Slc18a2, 0.575 (inactive).
The same measure for GGAAACAUCCAAGAAAAAUTT against Ap1s2: -0.489 (inactive).
To GGAAGUGGCCUUAAAGUAUTT against Arhgef37 belongs -1.67 (inactive).
Regarding GGGUCUACCACAUGUACAUTT against Slc16a6, the z-score is 2.23 (active).
To GCUAUGCAAAUGGUGUCAATT against Fcnb belongs -0.147 (inactive).
The same measure for GGAGUUCAGCAACCUGUUGTT against Tmem97: -2.08 (active).
To GGCAGAAUACUAUAUAUAGTT against Tmx2 belongs 0.879 (inactive).
Turning to CGCUUUAGUGACUUUCAAATT against Metrnl, the z-score is -0.583 (inactive).
To GCAGAAGUUAAGAUGCAUATT against Usf1 belongs 2.02 (active).
To GCCUCUCUGGUGAACUUAGTT against Ccar1 belongs 0.0406 (inactive); to GGAAGUUGACAAAAUAGUGTT against Dlgap5, 0.389 (inactive).
The same measure for “GGUCAGAAGAGAUGCCAAUTT against Hcar1”: -0.494 (inactive).
For the sequence GCACAUCGGCCUUAAGUCATT against Supt4a, the z-score was -0.833 (inactive).
The same measure for GGCUUUCCGCGCUAUUGAUTT against Pcmtd2: -0.027 (inactive).
For GGGUAGAAUCCAAGAAGCGTT against Hoxb3, the z-score is -2.08 (active).
The same measure for UUCUAAUUGUCACUUGGUGTT against Olfr1474: -0.133 (inactive); for GGGCCUUUAGUCCUCAAAGTT against Psmg3: 0.387 (inactive).
To CCAUUACUUCUGUGACCUCTT against Olfr32 belongs -0.289 (inactive); to CGAUAUUUAUCAUGAGUGCTT against Nlrp9c, -1.9 (inactive).
To GCCAGAUCCCUGGAAUGUATT against Ece2 belongs -0.632 (inactive); to CCAGGAAGUUACAAUUCAATT against Ccpg1, 0.181 (inactive).
For GGCAUGGACAUUGAUGACATT against Dnajb1, the z-score was -0.834 (inactive).
To GCAGUAGUCUUGGAAUUAATT against Bhlhe41 belongs 2.15 (active); to GGUGUUUGGGAAAGGUCUGTT against Trpm1, -1.33 (inactive); to CCAUAGUAGCUACCUUGAUTT against Fam107a, 0.537 (inactive).
The same measure for GGAAGAAAUGUACAAACUGTT against Spg21: 1.63 (inactive); for GCUUCCUAACCAGGUUUGATT against 4430402I18Rik: 2.1 (active); for GGAAAAACUCUUCUUCACGTT against Nphs1: -0.0272 (inactive).
To GGGAUGUGUACCGUUACAUTT against 1700010I14Rik belongs 0.155 (inactive); to GAGUAGGAAUUAGAAUGAUTT against Tmem47, -0.00808 (inactive); to GGACUAUUUCCUUUGUGGGTT against Olfr31, -1.59 (inactive).
Take CCUUUUAGCUCUGUGUAUUTT against Gldc: the z-score is -0.0983 (inactive).
To GGUACAUGAUUACCAGCCUTT against Sdk2 belongs -2.26 (active); to GCAAUAGUGAGCACGCCAGTT against Col18a1, 0.307 (inactive).
